Compounds with a hit are over-represented: about 19% of the library has one in this group of screens.
Cycloheximide cs = Cycloheximide Counterscreen for Small Molecule Inhibitors of Shiga Toxin | cell reporter, cycloheximide protein synthesis inhibition counterscreen | max response, % | 300,000 tested, 12% active | AID 2314, 2010; in the data active = max response mostly above about 13%, no sharp cut-off; inactive = mostly below about 14%; note: read at 38.3 µM for the half of the compounds with a filed dose; 0% is about no effect
Shiga toxin inh = A qHTS for Small Molecule Inhibitors of Shiga Toxin; inhibition, % at 38.7 µM; 290,000 tested, 9.2% active; Vero cells, Shiga toxin protein synthesis inhibition reporter; in the data active = inhibition mostly above about 28%, no sharp cut-off; inactive = mostly below about 43%; note: 0% is about no effect
Pf growth 96h = Primary qHTS for delayed death inhibitors of the malarial parasite plastid, 96 hour incubation | P. falciparum luciferase reporter growth, 96 h | Potency, µM (highest dose often 28.7 µM), for inactives: top-dose activity change, negative = inhibition, actives largely listed as inhibitors | 320,000 tested, 6.9% active | AID 504834, 2011; note: potency is the fitted concentration of half-maximal effect; % is set by controls: 0 for no effect and ±100 for the full control effect
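Two-generation exposure (96 h) targets delayed-death phenotype. Reporter parasites carrying integrated firefly luciferase, in red cells at 2% hematocrit and 0.05% parasitemia final, kept at 37 C, 5% CO2; luminescence loss indicates inhibition.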
SARS PLpro yeast = qHTS of Yeast-based Assay for SARS-CoV PLP; S. cerevisiae expressing SARS-CoV PLpro, growth rescue; Potency, µM (top dose mostly 32.9 µM), for inactives: at the highest dose activity, positive = growth rescue, most hits filed as activators; 330,000 tested, 0.19% active; calls by dose curve; note: potency is the fitted concentration of half-maximal effect; 0% is about no effect; nearly all actives have a fitted effect of over 55% in size
Pf growth 48h = Primary qHTS for delayed death inhibitors of the malarial parasite plastid, 48 hour incubation; P. falciparum luciferase growth in erythrocytes, 48 h; Potency, µM (titrated, usually from 28.7 µM), for inactives: at the top dose activity change, negative = inhibition, actives largely listed as inhibitors; 310,000 tested, 5.9% active; note: potency is the fitted concentration of half-maximal effect; % is set by controls: 0 for no effect and ±100 for the full control effect
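Here the parasites carry a stable luciferase gene and grow inside erythrocytes in Albumax-based RPMI medium with compound for one erythrocytic cycle. Activity is scored as loss of luminescent signal.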
AMA1-RON2 inh = qHTS for Inhibitors of AMA1-RON; Towards Development of Antimalarial Drug Lead: Primary Screen. AlphaScreen AMA1-biotinylated RON2 peptide binding. Potency, µM (series often up to 58.2 µM), without a hit: at the highest dose activity change, negative = inhibition, actives largely listed as inhibitors. 360,000 tested, 0.2% active;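 note: potency is the fitted concentration of half-maximal effect; 0% = vehicle wells and -100% = peptide control; nearly all actives have a fitted effect of over 45% in size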
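AMA1 (3D7) with his tag at 25 nM final met compounds first, then biotinylated RON2 peptide at 25 nM; detection used donor plus acceptor beads, 10 µg/mL apiece, read by AlphaScreen after 30 min at room temperature.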
Numbers without * were called inactive; u = inconclusive; x = no result given; [ ] = remark or other dose. Unless noted, calls come from the whole dose curve; as a rule, active = well fitted curve in the direction sought with a large enough effect; inconclusive = small, poorly fitted or top-dose-only effect, or another doubt; inactive = no such curve, though single readings can be large; an effect the other way counts as inactive or inconclusive.

SMILES	Cycloheximide cs	Shiga toxin inh	Pf growth 96h	SARS PLpro yeast	Pf growth 48h	AMA1-RON2 inh
O=C(CCCSc1nc2ccccc2[nH]1)NCc1ccccc1	-3.7	-7.1	u	-24.1%	-11.9%	1.4%
C=CCOC(=O)C1=C(C)Nc2nnnn2C1c1cccs1 (stereo not drawn)	-3.9	46.4	u	-4.8%	8.3%	-5.8%
COc1ccc(NS(=O)(=O)c2cc(NC(=O)CC(C)(C)C)ccc2N2CCCC2)cc1	x	x	13.1µM*	1.4%	10.4µM*	17.0%
CCC(c1nnnn1C1CCCC1)N1CCN(c2cccc(OC)c2)CC1 (stereo not drawn)	1.2	-24.6	27.3%	0.3%	11.7µM*	0.2%
Cc1cc(C(=O)NCC(c2ccco2)N(C)C)ccc1[N+](=O)[O-] (stereo not drawn)	8.9*	-4.0	5.8%	-1.1%	-5.4%	1.8%
CC(C)c1ccc(C(=O)NNC(=O)C2C3CCC(C3)C2C(=O)O)cc1 (stereo not drawn)	39.1*	101.2*	197.1%	0.2%	103.2%	x
CCN(CC)Cc1cc2[nH]c3c4ccc(Cl)cc4ncc3c2cc1OC	-6.6	-8.5	0.0928µM*	-0.4%	0.0738µM*	-11.1%
CC1CCCN(Cc2c(O)ccc3c(=O)c(-c4ccc(Cl)cc4)coc23)C1 (stereo not drawn)	-1.4	-1.8	-10.1%	1.5%	1.04µM*	2.9%
Cc1ccc(NC(=O)Cn2c(O)c(N=NC(=O)c3ccncc3)c3ccccc32)cc1	-3.1	8.2	5.2%	-1.1%	29.1%	-7.0%
Cc1ccc2c(c1)N(C(=O)CCC(=O)N1CCOCC1)CC(C)O2 (stereo not drawn)	-1.0	6.2	34.6%	-3.7%	-11.2%	2.8%
CSc1nnc(-c2ccccc2SC)o1	1.5	35.6	30.3%	1.6%	u	-5.1%
CCc1c(O)nc(SCC(=O)Nc2nc3ccccc3s2)n(-c2ccc(C)cc2)c1=O	45.2*	93.2*	135.9%	5.9%	94.6%	22.5%
O=C(Nc1cccc(S(=O)(=O)N2CCCCCC2)c1)C1CCC1	x	x	13.1µM*	2.8%	u	-8.4%
CC(=O)c1ccc(NC(=O)C2(c3ccccc3)CCOCC2)cc1	36.6*	111.8*	101.0%	2.3%	58.5%	-6.0%
Cc1cc(N2CCOCC2)nc(SCc2c(Cl)cccc2Cl)n1	0.7	-0.8	265.5%	-70.5%	0.9%	-0.8%
COCC(C)N1CCC(n2nccc2NC(=O)CCCc2ccccc2)CC1 (stereo not drawn)	7.1	6.4	u	-7.6%	-3.9%	-7.1%
Cc1ccc2c(c1)c1nnc(SCC(=O)N3CCCc4ccccc43)nc1n2CC(=O)O	32.1*	76.2*	21.1%	-3.3%	-28.0%	-0.1%
O=C1NC(c2ccccc2)=C(c2ccc3ccccc3n2)C(c2ccccc2)N1 (stereo not drawn)	-2.3	-8.6	5.22µM*	-22.6%	11.7µM*	-6.7%
C=CCNC(=S)NNC(=O)COc1ccc2cc(Br)ccc2c1	43.6*	100.6*	u	-3.9%	68.0%	25.7%
Cc1ccc(C(=O)NNC(=O)c2ccc(-n3cncn3)c([N+](=O)[O-])c2)cc1	x	x	-23.7%	-2.9%	u	9.1%
Cc1ccc(NC(=O)Nc2nnc(Cc3ccc([N+](=O)[O-])cc3)s2)cc1C	18.4*	30.7	u	12.4%	u	3.0%[11.6 µM]
O=C(Cc1ccc([N+](=O)[O-])cc1)OCc1c(F)cccc1Cl	17.1*	56.3	0.0%	6.4%	124.5%	-2.7%
O=C(NNC(=O)c1cccs1)c1ccccc1	27.6*	53.4*	3.2%	-0.6%	68.0%	-6.0%
COc1ccccc1CNCC(O)(c1ccc(F)cc1)c1ccc(F)cc1	-1.5	-3.7	4.65µM*	4.7%	3.7µM*	3.9%
O=C(O)CC(NC(=O)C12CC3CC(CC(C3)C1)C2)c1ccc(F)cc1 (stereo not drawn)	-0.9	25.5	u	0.5%	-14.9%	0.0%
O=C(/C=C/c1ccc(S(=O)(=O)N2CCOCC2)cc1)NCCCn1ccnc1	-7.8	-13.1	8.0%	-2.1%	9.3%	-7.8%
CC(C)NC(=O)c1ccc(-c2cccc(C(F)(F)F)c2)o1	-0.7	17.0	u	-4.6%	-4.0%	4.6%
O=C(COc1cccnc1[N+](=O)[O-])Nc1ccc2c(c1)CCC2	20.0*	11.0	7.4%	3.8%	u	-10.6%
COc1cc(CCC(=O)Nc2ncc(C)s2)cc(OC)c1OC	-6.3	-6.7	-3.3%	4.0%	-9.9%	-2.5%
